# Assay outcomes (PubChem BioAssay)
# Shown are actives, neighbours in structure and some others; about 21% of the full set was active somewhere.
# CHX counter – counter-screen hit for Shiga toxin inhibitors, cycloheximide; cell reporter, cycloheximide protein synthesis inhibition counterscreen; max response, %; actives 12% (n = 300,000); in the data active means max response mostly above about 13%, no sharp cut-off; inactive means mostly below about 14%; further: read at 38.3 µM for the half of the compounds with a filed dose; 0% is about no effect
# NS1 function inh – blocks influenza NS1 protein function. Potency, µM (doses to about 46.1 µM), for the others: at the highest dose activity, positive = more growth. actives 0.4% (n = 270,000). AID 2326; further: potency means the concentration at half of the fitted maximal effect; actives are rising curves; nearly all actives have a fitted effect of over 50% in size
#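 In this qHTS, NS1 from influenza A is expressed in budding yeast, where it slows growth. Cells are switched from glucose to 2% galactose medium (pH 6.0, -URA), treated with compound, and growth recovery is read at OD600.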
# Pf growth 96h – P. falciparum growth inhibition at 96 hours | P. falciparum luciferase reporter growth, 96 h | Potency, µM (top dose mostly 28.7 µM), without a hit: at the top dose activity change, negative = inhibition, actives largely listed as inhibitors | actives 6.9% (n = 320,000) | AID 504834; active means well fitted inhibition curve with a large enough effect; inconclusive means small, poorly fitted or top-dose-only effect, or another doubt; inactive means no such curve, though single readings can be large or run the other way; further: potency means the concentration at half of the fitted maximal effect; on the % scale 0 is the no-effect control and ±100 the full control effect
#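 Parasite growth measured via integrated firefly luciferase reporter in P. falciparum. Infected erythrocytes at 2% hematocrit, 0.05% parasitemia final were treated 96 hours at 37 C under 5% CO2, and luminescence was read.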
# Pf growth 48h – P. falciparum growth inhibition at 48 hours (one generation). P. falciparum luciferase growth in erythrocytes, 48 h. Potency, µM (top dose mostly 28.7 µM), for the others: at the highest dose activity change, negative = inhibition, hits mostly inhibitors. actives 5.9% (n = 310,000); active means well fitted inhibition curve with a large enough effect; inconclusive means small, poorly fitted or top-dose-only effect, or another doubt; inactive means no such curve, though single readings can be large or run the other way; further: potency means the concentration at half of the fitted maximal effect; on the % scale 0 is the no-effect control and ±100 the full control effect
#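 Growth was read as firefly luciferase luminescence after a 48 h, 37 C, 5% CO2 exposure of compounds to reporter-bearing P. falciparum cultures (0.1% parasitemia, 2% hematocrit final) in Albumax-supplemented RPMI 1640.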
# Shiga inhibitor – blocks Shiga toxin action in Vero cells | Vero cells, Shiga toxin protein synthesis inhibition reporter | AID 2315 | inhibition, % at 38.7 µM | actives 9.2% (n = 290,000); in the data active means inhibition mostly above about 28%, no sharp cut-off; inactive means mostly below about 43%; further: 0% is about no effect
# SARS PLP yeast – blocks SARS-CoV papain-like protease in a yeast assay; S. cerevisiae expressing SARS-CoV PLpro, growth rescue; Potency, µM (highest dose often 32.9 µM), inactives show at the top dose activity, positive = growth rescue, usual class: activators; actives 0.19% (n = 330,000); further: potency means the concentration at half of the fitted maximal effect; 0% is about no effect; nearly all actives have a fitted effect of over 55% in size
# Active calls of the source: *; ? = inconclusive; / = no result given; [ ] = remark or other dose. Unless noted, the call rests on the fitted dose curve.
SMILES,CHX counter,NS1 function inh,Pf growth 96h,Pf growth 48h,Shiga inhibitor,SARS PLP yeast
CCC(C)C(NC(=O)OCc1ccccc1)C(=O)NCC(c1ccccc1)N(C)C (stereo not given),-4,-11%,?,-12%,-15,10%
Cc1ccc(C(=O)CSc2nc3ccccc3c(=O)[nH]2)cc1,15*,-5%,15%,/,5,-3%
CC(C)(C)c1ccc(-c2nc(NCc3cccnc3)c3ccccc3n2)cc1,51*,-65%,17%,?,76*,-90%
CS(=O)(=O)N(CCc1ccccc1)CC(=O)NCc1ccccn1,-3,14%,-20%,11%,-4,0%
COc1ccc(C2(CCN)CC(C)N(C)CC2C)cc1 (stereo not given),-1,6%,1.7µM*,0%,12,4%
O=C(O)c1ccc(NC(CSCc2ccccc2F)C(=O)O)c([N+](=O)[O-])c1 (stereo not given),-4,15%,11%,2%,-11,-2%
O=C(NCC1CC1)c1ccc2c3n(nc2c1)-c1ccccc1CO3,30*,-73%,121%,146%,92*,-9%
C=CCNc1cc(C(F)(F)F)nc(-c2ccccn2)n1,4,12%,4.1µM*,6.6µM*,-5,8%
O=C(/C=C/c1ccccc1)c1ccccn1,38*,-45%,?,40%,84*,-8%
CCc1ccc(/C=N/NC(=O)Cc2ccc(OC)c(OC)c2)s1,0,-6%,-12%,-4%,-4,1%
CCc1ccc2[nH]c(C)c(CN3CCCCCC3)c(=O)c2c1,-3,6%,17%,6%,-3,-1%
Cn1nnnc1SCC(=O)c1ccco1,19,3%,30%,/,-6,4%
COc1cccc(-n2c(=O)c3sccc3n(CC(=O)NC3CCCCC3)c2=O)c1,-12,1%,20%,-5%,-11,3%
CC(C)(C)NC(=O)[C@@H]1C[C@@H]2CCCC[C@@H]2CN1C[C@@H](O)[C@H](Cc1ccccc1)NC(=O)[C@H](CC(N)=O)NC(=O)c1ccc2ccccc2n1,-3,-17%,15µM*,?,-8,2%
Nc1nc(NC(=O)c2cccnc2)nn1-c1ccccc1,13,-1%,59%,/,12,2%
CS(=O)(=O)N(CC(=O)Nc1ccc(CC#N)cc1)c1ccc(C23CC4CC(CC(C4)C2)C3)cc1,22*,-10%,?,10µM*,77*,-7%
Cn1cccc1C(=O)OCC(=O)Nc1ccc2c(c1)OCCO2,/,/,/,/,/,-20%
Cc1ccc(C(=O)c2cnc3ccccc3c2-c2ccccc2)cc1,-2,-45%,10µM*,13µM*,-22,-19%
COc1cc2cc(CN(CCc3ccccc3C)C(=S)NCCCN3CCOCC3)c(=O)[nH]c2cc1OC,-1,9%,322%,7.4µM*,-7,0%
CCOC(=O)/C=C/c1ccc2oc3ccccc3c(=O)c2c1,49*,-1%,108%,236%,76*,7%
O=C(CCc1nnc2ccc(N3CCC4(CC3)OCCO4)nn12)NCc1ccccc1Cl,-9,-2%,41%,-7%,3,/
CCCCNS(=O)(=O)c1ccc(OCC(=O)N2CCN(Cc3ccc4c(c3)OCO4)CC2)cc1,12,-17%,10µM*,?,-5,4%
COc1cccc2c1nc(C)c1cc(C)oc12,36*,-7%,-12%,67%,40,-8%
Cn1nnc(NC(=S)NC(=O)/C=C/c2ccco2)n1,2,7%,4%,35%,-4,6%
CCc1c(C)c2ccc(OCC(N)=O)cc2oc1=O,20*,-3%,-23%,24%,45,-2%
SMILES,CHX counter,NS1 function inh,Pf growth 96h,Pf growth 48h,Shiga inhibitor,SARS PLP yeast
O=C(OCC(=O)N1CCN(c2ccccc2)CC1)C1CCCN1S(=O)(=O)c1ccc(Cl)cc1 (stereo not given),/,/,68%,48%,/,2%
CCCCNC(=S)N1CCn2cccc2C1c1cccnc1 (stereo not given),1,/,45%,?,-9,-11%
COc1cc(OC)cc(C(=O)NNC(=S)Nc2ccccc2OC)c1,6,-3%,26%,23%,7,7%
CCN(C(=O)COC(=O)c1cc([N+](=O)[O-])ccc1N1CCOCC1)C1CCS(=O)(=O)C1 (stereo not given),/,/,4%,8%,/,-1%
Cc1cc(NC(=O)CCC(=O)N(Cc2ccco2)C2(C(=O)NC3CCCCC3)CCCCC2)no1,-4,0%,1.3µM*,-25%,-7,-1%
O=C(c1ccco1)c1cn(Cc2ccccc2Cl)c2ccccc12,42*,-27%,/,?,71,-32%
C#CCOCCOCCOCCNc1nc(N2CCN(C(=O)CCCCCCCCCCNC(=O)Cn3cc(C[C@@H](C)O)nn3)CC2)nc(N2CCN(C(=O)CCCCCCCCCCNC(=O)[C@H](CO)n3cc(CCCSC)nn3)CC2)n1,/,/,0.15µM*,0.15µM*,/,6%
O=C(c1ccco1)c1cn(CC(=O)N2CCCCC2)c2ccccc12,-2,-11%,1.7µM*,25%,5,2%
CCOc1ccc(S(=O)(=O)N(C)c2ccc(OCC(=O)NCC3CCCO3)cc2)cc1 (stereo not given),-2,/,-14%,?,-17,0%
CC(C)=CCC/C(C)=C/CC(C)(C)CNCCN1CCNCC1,-4,3%,4.7µM*,4.7µM*,-7,-7%
Cc1cc(=O)[nH]c(SCC(=O)Nc2nc3c(s2)CCCC3)n1,10,2%,-21%,12%,24,6%
O=C(CSc1nc2ccccc2nc1N1CCOCC1)Nc1ccccc1F,20*,-14%,-15%,0%,24*,1%
O=C(c1cccs1)c1cn(CC(=O)N2CCc3ccccc3C2)c2ccccc12,48*,-51%,-3%,?,5,4%
CC(=O)Nc1cccc(NC(=O)c2oc3ccccc3c2C)c1,48*,-22%,/,218%,100*,-13%
Cc1c(C)c2c(OCC(=O)N3CCC(O)CC3)cc3c(c2oc1=O)CCC(C)(C)O3,-1,-5%,7.4µM*,13µM*,15,4%
CCOc1ccc(N=CNc2ccc(OCC)cc2)cc1,1,3%,?,-2%,20,2%
CCn1c(SCc2nc3ccccc3s2)nnc1-c1ccccc1,28*,-9%,22%,/,61*,10%
COc1ccc2oc(C)c(C(N)=O)c2c1,-1,-7%,-23%,9%,1,2%
Cc1cc(CC(C)C)n(-c2nc3ccccc3c(=O)n2OCC(N)=O)n1,26*,1%,?,-20%,104*,-2%
Cc1ccc(-c2noc(CCC(=O)NCCCN3CCN(c4cccc(Cl)c4)CC3)n2)cc1,-4,-65%,41%,9.3µM*,-11,1%
COC(=O)C1(C(=O)OC)NOC2C(=O)N(c3ccccc3)C(=O)C21 (stereo not given),-1,1%,3%,-2%,-1,-1%
C/C(=N\NC(=S)Nc1ccccc1)C1Cc2ccccc2C(=O)O1 (stereo not given),51*,9%,?,10µM*,82*,1%
CC(=O)c1cc(C(=O)Nc2ccc(C(=O)O)cc2)oc1C,-4,3%,/,13%,19,-5%
